Source: PubChem BioAssay (Tox21)
“And” between values parts separate entries of the source, which are not always exact repeats. Equal values may be shown once. Records with an inconclusive call do not appear. A call without a number means that no potency is given here. More than one record can exist for a structure, and the calls need not agree. The source made the active and inactive calls. Unless noted, the call rests on the fitted dose curve; in most records, active means well fitted curve in the direction sought with a large enough effect in the repeat runs; inconclusive means weak or mixed curves; inactive means no such curve, though single readings can be large; an effect the other way counts as inactive or inconclusive.

Key:
[1] = qHTS assay to test for compound auto fluorescence at 535 nm (green) in HEK293 cells (AID 720680)
[2] = qHTS assay to test for compound auto fluorescence at 460 nm (blue) in HEK293 cell free culture (AID 720681)
Method in brief: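 Compounds were added to cell-free DMEM with 10% FBS and fluorescence read directly. The blue channel used 405 nm excitation and 460 nm emission, with triamterene as the reference fluorophore.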

[3] = qHTS assay to test for compound auto fluorescence at 535 nm (green) in HEK293 cell free culture (AID 720682)
Method in brief: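 Each library compound, or DMSO control, is added by pintool to medium alone, comprising DMEM and 10% FBS. Emission at 535 nm following 485 nm excitation is quantified against fluorescein.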

[4] = qHTS assay to test for compound auto fluorescence at 590 nm (red) in HEK293 cell free culture (AID 720683)
Method in brief: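 Cell-free wells of DMEM with 10% FBS received compound, and intrinsic fluorescence was read at excitation/emission 540/590 nm. Values expressed as equivalence to Rose Bengal sodium.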

[5] = qHTS assay to test for compound auto fluorescence at 590 nm (red) in HepG2 cell free culture (AID 720684)
Method in brief: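 Rose Bengal sodium served as the reference for red signal. Test compounds were dispensed into serum-containing MEM (10% FBS) without cells, and plates were read at 540/590 nm.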

[6] = qHTS assay to test for compound auto fluorescence at 460 nm (blue) in HepG2 cell free culture (AID 720685)
Method in brief: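 Cell-free plates of MEM plus 10% FBS received 23 nL compound or DMSO vehicle; blue-channel (405/460 nm) intensity scored against triamterene as reference fluorophore.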

[7] = qHTS assay to test for compound auto fluorescence at 460 nm (blue) in HepG2 cells (AID 720687)
Method in brief: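 HepG2 cells in MEM with 10% FBS, attached overnight at 37 C, were exposed to compound or DMSO for 1 hr at 37 C, 5% CO2. Blue fluorescence was read at 405/460 nm, with triamterene as reference fluorophore.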

[8] = biological target: Glucocorticoid receptor (Homo sapiens) (UniProt P04150); assay: qHTS assay to identify small molecule agonists of the glucocorticoid receptor (GR) signaling pathway (AID 720691; active means well fitted activation curve with a large enough effect in the signal ratio in the repeat runs, not every such curve was filed as active; the % refers to the signal ratio); conditions: GR-bla HeLa, beta-lactamase reporter ratio, 18 h; activation: at 62.4 µM (top of the series)
Glucocorticoid receptor (Homo sapiens), sequence (P04150 whole entry, looked up): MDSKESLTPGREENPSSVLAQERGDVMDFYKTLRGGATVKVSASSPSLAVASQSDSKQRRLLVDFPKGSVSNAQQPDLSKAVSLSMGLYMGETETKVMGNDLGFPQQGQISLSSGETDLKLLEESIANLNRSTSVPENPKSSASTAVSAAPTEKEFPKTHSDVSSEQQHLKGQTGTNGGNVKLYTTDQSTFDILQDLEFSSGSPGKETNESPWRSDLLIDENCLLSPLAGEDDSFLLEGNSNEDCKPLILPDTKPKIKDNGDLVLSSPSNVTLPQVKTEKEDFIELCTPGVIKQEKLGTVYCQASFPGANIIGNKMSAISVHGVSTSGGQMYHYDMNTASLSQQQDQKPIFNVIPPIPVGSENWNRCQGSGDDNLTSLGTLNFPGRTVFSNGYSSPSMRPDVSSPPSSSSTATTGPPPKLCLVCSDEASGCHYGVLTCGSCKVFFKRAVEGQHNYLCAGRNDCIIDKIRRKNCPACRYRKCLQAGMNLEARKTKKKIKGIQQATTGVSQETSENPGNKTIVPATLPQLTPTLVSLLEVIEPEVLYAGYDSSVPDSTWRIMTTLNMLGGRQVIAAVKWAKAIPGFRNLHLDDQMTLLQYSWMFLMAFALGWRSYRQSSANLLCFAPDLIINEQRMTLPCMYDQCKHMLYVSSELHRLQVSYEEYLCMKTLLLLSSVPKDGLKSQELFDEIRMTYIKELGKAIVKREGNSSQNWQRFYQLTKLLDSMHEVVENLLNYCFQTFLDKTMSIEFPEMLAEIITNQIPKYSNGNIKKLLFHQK
Method in brief: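 Steps: seed GR-bla HeLa cells, incubate 4 h at 37 C/5% CO2; pin-transfer DMSO-dissolved compounds; incubate 18 h at 37 C; add LiveBLAzer B/G FRET substrate; after 2 h at room temperature, measure fluorescence.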

[9] = biological target: Glucocorticoid receptor (Homo sapiens) (UniProt P04150); assay: qHTS assay to identify small molecule antagonists of the glucocorticoid receptor (GR) signaling pathway (AID 720692; active means well fitted inhibition curve with a large enough effect in the signal ratio in the repeat runs, not every such curve was filed as active; the % refers to the signal ratio; further: potency means the concentration at half of the fitted maximal effect)
Method in brief: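 Antagonism was scored as loss of dexamethasone-driven (5 nM final) reporter signal in HeLa cells bearing a glucocorticoid response element–beta-lactamase construct, after 18 h compound exposure at 37 C and 2 h FRET substrate loading.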

[10] = qHTS assay to identify small molecule antagonists of the glucocorticoid receptor (GR) signaling pathway - cell viability counter screen (AID 720693); further: nearly all actives have a fitted effect of over 55% in size; further: potency means the concentration at half of the fitted maximal effect
[11] = qHTS assay for identifying genotoxic compounds that show differential cytotoxicity against isogenic chicken DT40 cell lines with known DNA damage response pathways - wild type cell line (AID 743012); further: nearly all actives have a fitted effect of over 60% in size; further: potency means the concentration at half of the fitted maximal effect
Method in brief: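 Cytotoxicity in repair-proficient parental chicken DT40 cells serves as the comparator for Rad54/Ku70- and Rev3-deficient lines. Cells were exposed to compounds for 40 h at 37 C/5% CO2, and ATP-based luminescence (CellTiter-Glo) measured viability.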

[12] = qHTS assay for identifying genotoxic compounds that show differential cytotoxicity against isogenic chicken DT40 cell lines with known DNA damage response pathways - Rev3 mutant cell line (AID 743014); further: nearly all actives have a fitted effect of over 55% in size; further: potency means the concentration at half of the fitted maximal effect
[13] = qHTS assay for identifying genotoxic compounds that show differential cytotoxicity against isogenic chicken DT40 cell lines with known DNA damage response pathways - Rad54/Ku70 mutant cell line (AID 743015); further: nearly all actives have a fitted effect of over 60% in size; further: potency means the concentration at half of the fitted maximal effect
[14] = qHTS assay to identify small molecule antagonists of the androgen receptor (AR) signaling pathway - cell viability counter screen (AID 743033; further: nearly all actives have a fitted effect of over 45% in size; further: potency means the concentration at half of the fitted maximal effect)
[15] = qHTS assay to identify small molecule antagonists of the androgen receptor (AR) signaling pathway using the MDA cell line - cell viability counter screen (AID 743041; further: nearly all actives have a fitted effect of over 45% in size; further: potency means the concentration at half of the fitted maximal effect)
Method in brief: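 Cytotoxicity counter screen: MDA-kb2 AR-luc cells, compound + R1881, 16 h, 37C, 0% CO2; CellTiter-Fluor added at 15.5 h, fluorescence read after 30 min.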

[16] = qHTS assay to test for compound auto fluorescence at 535 nm (green) in HepG2 cell free culture (AID 720686)
[17] = biological target: Androgen receptor (Homo sapiens) (UniProt P10275); assay: qHTS assay to identify small molecule agonists of the androgen receptor (AR) signaling pathway using the MDA cell line (AID 743040; further: nearly all actives have a fitted effect of over 20% in size)
Androgen receptor (Homo sapiens), sequence (P10275 whole entry, looked up): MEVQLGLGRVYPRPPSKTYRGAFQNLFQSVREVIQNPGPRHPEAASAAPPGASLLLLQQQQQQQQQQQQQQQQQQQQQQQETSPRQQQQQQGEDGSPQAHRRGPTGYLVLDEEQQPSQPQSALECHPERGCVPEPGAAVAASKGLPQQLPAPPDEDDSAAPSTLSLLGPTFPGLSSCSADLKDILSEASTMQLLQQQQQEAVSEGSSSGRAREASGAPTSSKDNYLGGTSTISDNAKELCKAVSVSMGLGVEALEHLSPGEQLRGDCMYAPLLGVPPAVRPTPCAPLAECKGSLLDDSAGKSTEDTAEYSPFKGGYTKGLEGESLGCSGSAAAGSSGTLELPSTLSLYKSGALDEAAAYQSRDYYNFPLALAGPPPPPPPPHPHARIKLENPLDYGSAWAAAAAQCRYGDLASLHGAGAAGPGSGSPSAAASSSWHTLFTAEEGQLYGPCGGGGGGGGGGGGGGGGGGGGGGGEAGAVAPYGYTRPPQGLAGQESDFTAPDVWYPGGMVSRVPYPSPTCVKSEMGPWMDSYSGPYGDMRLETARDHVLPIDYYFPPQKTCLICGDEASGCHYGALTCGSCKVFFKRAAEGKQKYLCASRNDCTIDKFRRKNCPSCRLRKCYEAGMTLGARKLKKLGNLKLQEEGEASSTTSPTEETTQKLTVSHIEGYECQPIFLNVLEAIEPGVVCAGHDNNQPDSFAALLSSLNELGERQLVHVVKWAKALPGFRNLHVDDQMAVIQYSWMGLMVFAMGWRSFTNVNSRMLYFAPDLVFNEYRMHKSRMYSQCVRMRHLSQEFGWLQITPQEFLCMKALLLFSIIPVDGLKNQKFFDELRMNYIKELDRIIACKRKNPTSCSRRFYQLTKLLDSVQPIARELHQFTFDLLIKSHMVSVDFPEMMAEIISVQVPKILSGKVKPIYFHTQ
Method in brief: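 Luciferase read-out, ONE-Glo, 30 min RT. Cells: MDA-kb2 AR-luc, MMTV promoter with AR and GR response elements. Compound exposure 16 h, 37C, 0% CO2, after 5 h pre-incubation. qHTS agonist mode.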

[18] = biological target: Androgen receptor (Homo sapiens) (UniProt P10275); assay: qHTS assay to identify small molecule antagonists of the androgen receptor (AR) signaling pathway using the MDA cell line (AID 743042; further: nearly all actives have a fitted effect of over 55% in size; further: potency means the concentration at half of the fitted maximal effect)
Method in brief: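 MDA-kb2 breast carcinoma cells carrying MMTV-luciferase (AR/GR responsive) were co-treated with compounds and the agonist R1881 for 16 h at 37C. Inhibition read as ONE-Glo luminescence; CellTiter-Fluor fluorescence measured in parallel for cytotoxicity.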

[19] = biological target: Androgen receptor (Homo sapiens) (UniProt P10275); assay: qHTS assay to identify small molecule antagonists of the androgen receptor (AR) signaling pathway (AID 743035; active means well fitted inhibition curve with a large enough effect in the signal ratio in the repeat runs, not every such curve was filed as active; the % refers to the signal ratio; further: potency means the concentration at half of the fitted maximal effect)
Method in brief: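 Steps: seed AR-UAS-bla GripTite HEK293 cells, incubate 4 h at 37C; pin in test compound, then add agonist R1881; incubate 16 h at 37C; add LiveBLAzer B/G FRET substrate, 2 h at room temperature; read fluorescence.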

[20] = biological target: Androgen receptor (Homo sapiens) (UniProt P10275); assay: qHTS assay to identify small molecule agonists of the androgen receptor (AR) signaling pathway (AID 743036; active means well fitted activation curve with a large enough effect in the signal ratio in the repeat runs, with a control signal flat, not every such curve was filed as active; the % refers to the signal ratio)
Method in brief: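 Following a 4 h settling period, AR-UAS-bla HEK293 cells were dosed with compounds for 16 h at 37C. A 2 h room-temperature incubation with LiveBLAzer B/G FRET substrate preceded the fluorescence measurement.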

Compound | outcome [1] | Potency [2] | outcome [3] | outcome [4] | outcome [5] | Potency [6] | Potency [7] | Potency [8] | Potency [9] | Potency [10] | Potency [11] | Potency [12] | Potency [13] | Potency [14] | Potency [15] | Potency [16] | Potency [17] | Potency [18] | Potency [19] | Potency [20]
C(=C\c1ccncc1)/c1ccccc1 | inactive | inactive | inactive | inactive | inactive | inactive | inactive | inactive | inactive | inactive | inactive and 26.6 µM (active) | inactive and 26.6 µM (active) | inactive and 26.6 µM (active) | inactive | inactive |  |  |  |  | 
CC(C)CCC[C@@H](C)[C@H]1CC[C@H]2[C@@H]3CC=C4C[C@@H](O)CC[C@]4(C)[C@H]3CC[C@]12C | inactive | inactive | inactive | inactive | inactive |  | inactive | inactive | inactive | inactive | inactive | inactive | inactive | inactive | inactive | inactive |  |  |  | 
CN(C[C@@H](CC[N+]12CCC(C3CCCCC3)(CC1)CC2)c1ccc(Cl)c(Cl)c1)C(=O)c1cc(C(F)(F)F)cc(C(F)(F)F)c1 | inactive | inactive | inactive | inactive | inactive | inactive | inactive |  |  | 17.4 µM (active) | 6.86 µM (active) | 9.69 µM (active) | 8.63 µM (active) | 19.5 µM (active) | 61.1 µM (active) |  | inactive | 54.5 µM (active) |  | 
NCc1cccc(C2CCN(C(=O)c3ccc(C#Cc4ccccc4F)o3)CC2)c1 | inactive | inactive | inactive | inactive | inactive | inactive | inactive |  |  |  | 17.2 µM (active) | 30.6 µM (active) | 17.2 µM (active) | 21.9 µM (active) |  |  | inactive |  |  | 
CC(=O)Oc1cc(C(F)(F)F)ccc1C(=O)O | inactive | inactive | inactive | inactive | inactive |  | inactive | inactive | inactive | inactive | inactive |  | inactive | inactive | inactive | inactive |  |  |  | 
O=C[C@H](O)[C@@H](O)[C@@H](O)[C@H](O)CO | inactive | inactive | inactive | inactive | inactive |  | inactive | inactive | inactive | inactive | inactive | inactive | inactive | inactive | inactive | inactive |  |  |  | 
Cc1cn([C@H]2C[C@H](O)[C@@H](CO)O2)c(=O)[nH]c1=O | inactive | inactive | inactive | inactive | inactive | inactive | inactive |  | inactive | inactive | inactive |  | inactive |  | inactive |  |  |  |  | 
O=C1OC(O)C(C(Cl)Cl)=C1Cl (configuration not stated) | inactive | inactive | inactive | inactive | inactive | inactive |  |  | 25.3 µM (active) |  | 17.8 µM (active) | 1.26 µM (active) | 19.9 µM (active) |  | inactive |  |  |  |  | 
CCCCCCCCCCCCCCCCCCNC(=O)OC1CCN(C(=O)OC[C@H](COC(=O)N(Cc2cccc[n+]2CC)C(=O)c2ccccc2OC)OC)CC1 | inactive | inactive | inactive | inactive | inactive | inactive |  |  |  | 16.9 µM (active) |  | 6.68 µM (active) | 5.96 µM (active) |  | 23.7 µM (active) |  | inactive | 13.3 µM (active) |  | 
CON=C1C[C@]2(C[C@@H]3C[C@@H](C/C=C(\C)C[C@@H](C)/C=C/C=C4\CO[C@@H]5[C@H](O)C(C)=C[C@@H](C(=O)O3)[C@]45O)O2)O[C@H](/C(C)=C/C(C)C)[C@H]1C | inactive | inactive | inactive | inactive | inactive | inactive | inactive |  |  | 7.56 µM (active) and 10.7 µM (active) | 13.3 µM (active) and 16.8 µM (active) |  | 10.6 µM (active) and 13.3 µM (active) |  | inactive |  |  | inactive | 7.56 µM (active) | 
OCC1(CO)COC(C(Cl)(Cl)Cl)OC1 | inactive | inactive | inactive | inactive | inactive |  | inactive | inactive |  | inactive | inactive | inactive | inactive | inactive | inactive | inactive |  |  |  | 
CCOc1ccc(S(=O)(=O)O)c2cccnc12 | inactive | inactive | inactive | inactive | inactive | inactive | inactive | inactive | inactive | inactive | inactive | inactive | inactive | inactive | inactive |  |  |  |  | 
CCN(CC)C(=O)c1cccnc1 | inactive | inactive | inactive | inactive | inactive |  | inactive | inactive | inactive | inactive | inactive | inactive | inactive | inactive | inactive | inactive |  |  |  | 
CCCCCCCCCCCCCCCCCCOCC(COP(=O)([O-])OCC[N+](C)(C)C)OC (configuration not stated) | inactive | inactive | inactive | inactive | inactive | inactive | inactive | inactive |  | inactive | inactive | inactive |  |  | inactive |  |  |  |  | 
Oc1ccc(Cl)c2c1CCC2 | inactive | inactive | inactive | inactive | inactive |  | inactive | inactive |  | inactive | inactive | inactive | inactive | inactive | inactive | inactive |  | inactive | inactive | inactive
